A selection: hits, their analogues and other compounds. The true share with any hit is near 2.4%.
WRN helicase inh: inhibitors of human WRN helicase; WRN helicase unwinding, fluorescent forked duplex, kinetic; Potency, µM (doses to about 114 µM), for the others: at the highest dose activity change, negative = inhibition, usual class: inhibitors; 0.46% of 360,000 active; AID 651768; also: % is scaled to controls: 0 for no effect and ±100 for the full control effect; nearly all actives have a fitted effect of over 55% in size
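WRN at 20 nM final preincubated with compound 15 min at room temperature; reaction started with 100 nM fluorophore/quencher forked duplex oligonucleotide and 2 mM ATP final. Unwinding followed kinetically by red fluorescence (ex 525, em 598 nm).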
Pol kappa inh: DNA polymerase kappa (human) inhibition. Q9UBT6. purified Pol kappa, fluorescent DNA synthesis assay, 10 min. Potency, µM (doses to about 107 µM), for the others: at the highest dose activity, negative = inhibition, usual class: inhibitors. 0.53% of 400,000 active; also: % is scaled to controls: 0 for no effect and ±100 for the full control effect
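Fluorescent qHTS in 1536-well format: enzyme (10 nM) and compound sat 15 min at room temperature before 50 nM substrate (final) was added. Signal taken at 0 and 10 min; no-enzyme buffer wells were negative controls.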
POLI inh: DNA polymerase iota (human) inhibition. AID 588590. Q9UNA4. 1% of 390,000 active. Pol iota fluorescent replication assay, 10 min. Potency, µM (titrated, usually from 115 µM), for the others: at the highest dose activity, negative = inhibition, usual class: inhibitors
Target sequence (Q9UNA4 whole entry, looked up): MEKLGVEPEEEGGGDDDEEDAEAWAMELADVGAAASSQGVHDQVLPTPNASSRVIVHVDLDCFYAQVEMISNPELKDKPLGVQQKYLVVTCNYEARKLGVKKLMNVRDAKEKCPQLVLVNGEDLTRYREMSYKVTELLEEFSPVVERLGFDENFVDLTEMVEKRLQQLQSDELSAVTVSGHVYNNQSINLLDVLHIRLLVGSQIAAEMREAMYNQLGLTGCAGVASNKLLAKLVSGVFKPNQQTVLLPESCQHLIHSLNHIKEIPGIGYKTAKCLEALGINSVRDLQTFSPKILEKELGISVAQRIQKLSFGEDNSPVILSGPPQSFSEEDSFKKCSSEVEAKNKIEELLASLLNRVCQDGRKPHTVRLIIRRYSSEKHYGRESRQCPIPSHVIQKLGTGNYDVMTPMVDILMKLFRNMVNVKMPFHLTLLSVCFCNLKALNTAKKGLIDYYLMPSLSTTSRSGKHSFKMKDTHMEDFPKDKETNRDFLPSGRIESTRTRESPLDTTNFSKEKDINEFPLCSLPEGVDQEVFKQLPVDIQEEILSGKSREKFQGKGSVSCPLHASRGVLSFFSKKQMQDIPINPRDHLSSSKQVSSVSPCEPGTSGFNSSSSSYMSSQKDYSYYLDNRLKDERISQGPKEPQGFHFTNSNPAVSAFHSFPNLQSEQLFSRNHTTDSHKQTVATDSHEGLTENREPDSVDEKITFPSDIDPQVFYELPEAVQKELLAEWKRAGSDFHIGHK
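Pol iota at 10 nM preincubated 15 min with compounds at room temperature; reaction started with fluorescent substrate, 50 nM final. Fluorescence read kinetically at 0 and 10 min; buffer-only wells as negative control.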
Pol beta inh: inhibitors of human DNA polymerase beta. P06746. Pol beta primer extension/strand displacement, fluorescence kinetic. Potency, µM (series often up to 114 µM), for inactives: at the top dose activity change, negative = inhibition, usual class: inhibitors. 1.3% of 340,000 active. AID 485314; also: % is scaled to controls: 0 for no effect and ±100 for the full control effect
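Pol beta (10 nM) and compounds were preincubated 15 min at room temperature, then 50 nM substrate (final) started primer extension/strand displacement. Reads were taken at 0 and 10 min; concentration-response data were fitted to a four-parameter Hill equation.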
FEN1 inhibitor: inhibitors of human flap endonuclease 1; 0.35% of 390,000 active; Recombinant FEN1 flap cleavage, fluorescence, 15 min; Potency, µM (doses to about 114 µM), for inactives: at the highest dose activity change, negative = inhibition, usual class: inhibitors; P39748; also: % is scaled to controls: 0 for no effect and ±100 for the full control effect; nearly all actives have a fitted effect of over 65% in size
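Potency values derive from four-parameter Hill fits of normalized qHTS data. The reaction used 10 nM FEN1 preincubated 15 min at room temperature with compound, then 50 nM DNA substrate, read at 0 and 15 min.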
Pol eta inh: DNA polymerase eta (human) inhibition. Q9Y253. recombinant Pol eta, fluorescent DNA replication assay. Potency, µM (doses to about 114 µM), inactives show top-dose activity change, negative = inhibition, most hits filed as inhibitors. 1.2% of 390,000 active; also: % is scaled to controls: 0 for no effect and ±100 for the full control effect
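Pol eta (10 nM) was preincubated with compounds for 15 min at room temperature, after which fluorescent replication substrate (50 nM final) was added to start the reaction. Fluorescence was read kinetically at 0 and 10 min.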
* hit, by the source's call; ? = inconclusive; . = no result shown; [ ] = another dose, or the depositor's remark. Calls follow the shape of the dose curve; as a rule, active = well fitted curve in the direction sought with a large enough effect; inconclusive = small, poorly fitted or top-dose-only effect, or another doubt; inactive = no such curve, though single readings can be large; an effect the other way counts as inactive or inconclusive. Potency is read from the fitted curve at half-maximal effect.

SMILES	WRN helicase inh	Pol kappa inh	POLI inh	Pol beta inh	FEN1 inhibitor	Pol eta inh
Nc1nc[nH]c(=O)c1N	.	7%	-2%	.	6%	.
CCOc1c(OC(C)=O)ccc(/C=C2\N=C(SCC)SC2=O)c1[N+](=O)[O-]	-4%	-4%	7%	-5%	-9%	-14%
CCc1ccc(CNC(=O)c2cc3c(s2)-c2ccccc2OC3)cc1	.	?	79µM*	50µM*	-18%	-4%
Cc1cccc(N2CCC(N3CCN(C4CCCCC4)C(CCO)C3)CC2)c1C (configuration not stated)	0%	-1%	49%	40µM*	13%	-2%
Cc1ccc(NC(=O)Nc2cnccn2)cc1	-3%	-4%	-20%	53%	-14%	0%
COc1cccc(-n2c(-c3ccccc3F)nc3c(cnn3-c3ccc(C)cc3)c2=O)c1	.	-16%	16µM*	5%	-22%	-10%
O=C(NC1CC1)c1ccc2nc(-c3ccco3)c(-c3ccco3)nc2c1	.	22µM*	10µM*	.	11µM*	.
Cc1cnc(CNc2ccnc(-c3ccccc3C(F)(F)F)n2)cn1	.	3%[60.1 µM]	.	.	.	.
CC(C)(C)n1ncc2c(=O)n(Cc3ccc(C#N)cc3)cnc21	.	?	?	.	-136%	.
CCn1nnc2sc3c(c2c1=O)CCC(C)C3 (configuration not stated)	0%	-10%	10%	40%	-11%	-9%
CCCCCCCCCCCCCCC[C@@H](O)[C@H](CO)NC(=O)CCCCCCC	.	6%[19.4 µM]	.	.	.	.
CCc1ccc2nc(N(CCCN(C)C)C(=O)c3ccc(S(=O)(=O)N(C)C4CCCCC4)cc3)sc2c1	-29%	?	-17%	-18%	79µM*	-23%
O=c1[nH]c2ccc(S(=O)(=O)Nc3ccc(Cl)cc3)cc2o1	-5%	2%	-7%	20%	-8%	-11%
CCOc1ccc(NC(=O)CSc2nc3ccsc3c(=O)n2Cc2ccc(C(=O)O)cc2)cc1	-3%	.	.	.	.	13%
Cc1cc(C(=O)O)ccc1-n1c(C)cc(/C=C(/C#N)C(=O)Nc2ccccc2)c1C	?	-9%	79µM*	-5%	1%	?
COc1ccc2c(c1)CCc1c-2nc2ccccc2c1N1CCOCC1	-18%	-25%	109%	?	50µM*	-9%
CCOc1ccc(CCNC(=O)c2ccc3c(c2)N(Cc2ccccc2F)C(=O)c2ccccc2S3=O)cc1OCC (configuration not stated)	.	-22%	-7%	-17%	-13%	?
O=C(COc1ccc2ccccc2c1)Nc1ccc(Cc2ccncc2)cc1	-19%[57.1 µM]	-17%	25µM*	?	1%	?
COC(=O)c1oc2ccccc2c1N	0%	-16%	?	5%	0%	11%
O=C(O)/C(=C\c1ccc(C(F)(F)F)cc1)c1ccc(S(=O)(=O)N2CCCC2)s1	-2%	-14%	-5%	.	1%	-1%
O=C(O)Cc1ccc(NC(=O)COc2ccc3ccccc3c2)cc1	-25%	-9%	11%	-26%	2%	1%
CC(C)c1ccc(S(=O)(=O)c2cnc(SCC(=O)Nc3cccc(C(F)(F)F)c3)nc2N)cc1	.	-6%	7%	6%	?	-27%
O=C(Cc1ccc(OCCc2ccccc2)cc1)NO	.	-3%	28%	.	4%	.
Cc1cc(O)ccc1N=Cc1c(C(F)(F)F)[nH][nH]c1=O	-12%	-5%	8.9µM*	14µM*	?	-1%
CCN(CC)C(=O)CSc1nc2ccc(NC(=O)CSc3nccn3C)cc2s1	-16%	-40%	25µM*	5.6µM*	-12%	-13%
CN1CCc2nc3sc(C(=O)Nc4cccc(C#N)c4)c(N)c3cc2C1	.	0%	?	-17%	40µM*	.
